Measured potencies and affinities stand elsewhere. Values without a mark were called inactive. How the calls were made is not given here.
Target: Melanocortin receptor 4 (Homo sapiens) (UniProt P32245)
Assay: blockade of melanocortin 4 receptor signaling – cell-based, plate reader, cherry pick, counter-screen for LGR2 antagonist project, dose response (AID 743444)
Conditions: MC4R-expressing cells, antagonist mode; series mostly up to 35 µM; activity change, negative = inhibition: at the top concentration

Structure (SMILES)	activity change, negative = inhibition
COc1ccc(N(CC(=O)NCc2cccs2)S(=O)(=O)c2ccc(C(C)=O)cc2)cc1	52.5%
Cc1noc2ncnc(Sc3ccc(Br)cc3)c12	35.7%
Cc1ccc(S(=O)(=O)N2[C@@H](CO)CO[C@H]2CC(=O)OCc2ccccc2)cc1	31.3%

— PubChem BioAssay
